Compounds without any hit were thinned out: in the full panel of roughly 83,000, 20% have a hit.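 Single-concentration screen, 48 h exposure, 96-well plates. Endpoint: percent growth. Below 10 = active.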 Activity calls are given as the source filed them.
tested on: 786-0 renal; assay: NCI-60 one-dose screen, 48 h (100 = growth as untreated, 0 = no growth, -100 = all killed); conditions: 10 µM unless noted

| Compound | growth |
| --- | --- |
| O=C(O)COc1ccc([N+](=O)[O-])cc1Cl | 98.7% (inactive) |
| C=C[C@]1(C)C=C2C(=O)[C@@]3(O)OC[C@@]4(CCCC(C)(C)C43O)C2(O)C(O)C1 (stereo not given in full) | 38.2% (inactive) |
| COC(=O)C(C(=O)OC)C(Br)C(Br)C(Br)c1ccccc1 (stereo not given) | 96.3% (inactive) |
| C=CCNCCC#N | 102% (inactive) |
| O=C1C=C(OCC=C(C(F)(F)F)C(F)(F)F)c2ccccc2C1=O | -19.8% (active) |
| N#CCc1ncc(-c2ccc(C(F)(F)F)cc2)c(NC2CCCCCC2)n1 | 28.6% [100 µM] (inactive) |
| C[C@]12CC[C@H]3[C@@H](CC[C@H]4C[C@@H](O)CC[C@@]43C)[C@@H]1CC(=O)C2 | 107% (inactive) |
| COC(=O)c1cc(=O)nc(N/N=C/c2ccccc2O)s1 | 95.1% (inactive) |
| [N-]=[N+]=Nc1ncc(-c2ccc(C(F)(F)F)cc2)c(NC2CCCCCC2)n1 | 38.1% [100 µM] (inactive) |
| NC(CSC(c1ccccc1)(c1ccccc1)c1ccccc1)C(=O)NCC(=O)O (stereo not given) | 71.3% (inactive) |
| COc1cc(-c2nc(/C=C3/C(=O)Nc4ccccc43)c3ccccn23)cc(OC)c1OC | 71.9% (inactive) |
| COc1cc2cn3c4ccc(O)cc4[nH]c(=O)c3c2cc1OC | 1.09% (active) |
| CCCCCCCCCCCCCCCCNC(=O)Nc1ccc(C)c(NC(=O)NCCCCCCCCCCCCCCCC)c1 | 118% (inactive) |
| O=C(c1ccccc1)c1ccccc1-c1ccccc1 | 37.8% (inactive) |
| CN1NC(c2ccccc2)NN(C)C1=O | 102% (inactive) |
| COc1cc2c(c3c1c(=O)c1cccc(F)c1n3C)C=CC(C)(C)O2 | 103% (inactive) |
| NCCCOc1cc2ccccc2cc1C(=O)Nc1ccc(Cl)cc1OC(=O)c1cc2ccccc2cc1OCCCN | -86.2% (active) |
| O=C(/C=C/c1ccc(Cl)cc1)c1ccc(Cl)cc1 | 83.4% (inactive) |
| CC(=O)O.[In] | 101% (inactive) |
| COC(=O)[C@H](Cc1cn(C)cn1)NC(=O)[C@H](CC(=O)OCc1ccccc1)NC(=O)Nc1cc(C(F)(F)F)cc(C(F)(F)F)c1 | -92% [100 µM] (active) |

| Compound | growth |
| --- | --- |
| COc1cc([C@@H]2c3cc4c(cc3[C@H](O)[C@H]3COC[C@@H]23)OCO4)cc(OC)c1OC | 78.5% (inactive) |
| COc1ccc(/C=C2\CCCC3=C2N=C2SC=NN2C3c2ccc(OC)c(OC)c2)cc1OC (stereo not given) | 70.2% (inactive) |
| CC(=O)CC(=O)OC/C=C(/C)CCC=C(C)C | 104% (inactive) |
| CC(=O)Nc1ccc(S(=O)(=O)Cl)cc1 | 104% (inactive) |
| CC(CCN1CCN(CCC(C)CC(C)(C)C)C1CC(C)CC(C)(C)C)CC(C)(C)C (stereo not given) | 97.9% (inactive) |
| C=C(C)C(C(=O)OCC)(C(=O)OCC)C(C)C | 103% (inactive) |
| CSCc1ncc(-c2ccc(C(F)(F)F)cc2)c(NC2CCCCCC2)n1 | 66.4% [25 µM] (inactive) |
| CCn1cnc(C[C@H](NC(=O)[C@@H](NC(=O)Nc2cc(C(F)(F)F)cc(C(F)(F)F)c2)C(C)C)C(=O)OC)c1 | -87.5% [100 µM] (active) |
| O=Nc1ccc(O)c2ccccc12 | 77.7% (inactive) |
| COC(=O)c1c[n+]([O-])ccc1OC | 100% (inactive) |
| CC#Cc1nc(Nc2cc(C)[nH]n2)c2ccccc2n1 | 7.19% [100 µM] (active) |
| CC(Br)c1nc2ccccc2cc1C(N)=O (stereo not given) | 103% (inactive) |
| COC(=O)[C@H](Cc1cn(C)cn1)NC(=O)[C@@H](NC(=O)Nc1cc(C(F)(F)F)cc(C(F)(F)F)c1)C(C)(C)C | -88.2% [100 µM] (active) |
| CCCCCCC(C(=O)OCC)(C(=O)OCC)C1CCCCCC1 | 115% (inactive) |
| CCCCCCCCCCCCCCCCCCOP(=O)(O)O | 116% (inactive) |
| CCC(C)CC(N)O (stereo not given) | 105% (inactive) |
| CN(C)CCOC(=O)C(C)(C)C | 110% (inactive) |
| CNc1ccc(Nc2ccc(S(=O)(=O)O)cc2)c2c1C(=O)c1ccccc1C2=O | 103% (inactive) |
| Cn1c2ccccc2c2ccccc21 | 105% (inactive) |
| NCCCOc1cc(Cl)ccc1NC(=O)c1cc2ccccc2cc1OCCCN | -89.2% (active) |

tested on: COLO 205 colon; assay: as above; conditions: 10 µM unless noted

| Compound | growth |
| --- | --- |
| O=C(O)COc1ccc([N+](=O)[O-])cc1Cl | 110% (inactive) |
| C=C[C@]1(C)C=C2C(=O)[C@@]3(O)OC[C@@]4(CCCC(C)(C)C43O)C2(O)C(O)C1 (stereo not given in full) | 9.48% (active) |
| COC(=O)C(C(=O)OC)C(Br)C(Br)C(Br)c1ccccc1 (stereo not given) | 71.2% (inactive) |
| C=CCNCCC#N | 116% (inactive) |
| O=C1C=C(OCC=C(C(F)(F)F)C(F)(F)F)c2ccccc2C1=O | 52.7% (inactive) |
| N#CCc1ncc(-c2ccc(C(F)(F)F)cc2)c(NC2CCCCCC2)n1 | 18.7% [100 µM] (inactive) |
| C[C@]12CC[C@H]3[C@@H](CC[C@H]4C[C@@H](O)CC[C@@]43C)[C@@H]1CC(=O)C2 | 101% (inactive) |
| COC(=O)c1cc(=O)nc(N/N=C/c2ccccc2O)s1 | 93% (inactive) |
| [N-]=[N+]=Nc1ncc(-c2ccc(C(F)(F)F)cc2)c(NC2CCCCCC2)n1 | 36.3% [100 µM] (inactive) |
| NC(CSC(c1ccccc1)(c1ccccc1)c1ccccc1)C(=O)NCC(=O)O (stereo not given) | 16.6% (inactive) |
| COc1cc(-c2nc(/C=C3/C(=O)Nc4ccccc43)c3ccccn23)cc(OC)c1OC | 75.1% (inactive) |
| COc1cc2cn3c4ccc(O)cc4[nH]c(=O)c3c2cc1OC | -19.5% (active) |
| CCCCCCCCCCCCCCCCNC(=O)Nc1ccc(C)c(NC(=O)NCCCCCCCCCCCCCCCC)c1 | 116% (inactive) |
| O=C(c1ccccc1)c1ccccc1-c1ccccc1 | 22.6% (inactive) |
| CN1NC(c2ccccc2)NN(C)C1=O | 105% (inactive) |
| COc1cc2c(c3c1c(=O)c1cccc(F)c1n3C)C=CC(C)(C)O2 | 102% (inactive) |
| NCCCOc1cc2ccccc2cc1C(=O)Nc1ccc(Cl)cc1OC(=O)c1cc2ccccc2cc1OCCCN | -90.8% (active) |
| O=C(/C=C/c1ccc(Cl)cc1)c1ccc(Cl)cc1 | 113% (inactive) |
| CC(=O)O.[In] | 112% (inactive) |
| COC(=O)[C@H](Cc1cn(C)cn1)NC(=O)[C@H](CC(=O)OCc1ccccc1)NC(=O)Nc1cc(C(F)(F)F)cc(C(F)(F)F)c1 | -93.7% [100 µM] (active) |

| Compound | growth |
| --- | --- |
| COc1cc([C@@H]2c3cc4c(cc3[C@H](O)[C@H]3COC[C@@H]23)OCO4)cc(OC)c1OC | 96.7% (inactive) |
| COc1ccc(/C=C2\CCCC3=C2N=C2SC=NN2C3c2ccc(OC)c(OC)c2)cc1OC (stereo not given) | 22.7% (inactive) |
| CC(=O)CC(=O)OC/C=C(/C)CCC=C(C)C | 109% (inactive) |
| CC(=O)Nc1ccc(S(=O)(=O)Cl)cc1 | 108% (inactive) |
| CC(CCN1CCN(CCC(C)CC(C)(C)C)C1CC(C)CC(C)(C)C)CC(C)(C)C (stereo not given) | 86.2% (inactive) |
| C=C(C)C(C(=O)OCC)(C(=O)OCC)C(C)C | 117% (inactive) |
| CSCc1ncc(-c2ccc(C(F)(F)F)cc2)c(NC2CCCCCC2)n1 | 95% [25 µM] (inactive) |
| CCn1cnc(C[C@H](NC(=O)[C@@H](NC(=O)Nc2cc(C(F)(F)F)cc(C(F)(F)F)c2)C(C)C)C(=O)OC)c1 | -94.1% [100 µM] (active) |
| O=Nc1ccc(O)c2ccccc12 | 21.9% (inactive) |
| COC(=O)c1c[n+]([O-])ccc1OC | 109% (inactive) |
| CC#Cc1nc(Nc2cc(C)[nH]n2)c2ccccc2n1 | -100% [100 µM] (active) |
| CC(Br)c1nc2ccccc2cc1C(N)=O (stereo not given) | 110% (inactive) |
| COC(=O)[C@H](Cc1cn(C)cn1)NC(=O)[C@@H](NC(=O)Nc1cc(C(F)(F)F)cc(C(F)(F)F)c1)C(C)(C)C | -74.6% [100 µM] (active) |
| CCCCCCC(C(=O)OCC)(C(=O)OCC)C1CCCCCC1 | 102% (inactive) |
| CCCCCCCCCCCCCCCCCCOP(=O)(O)O | 111% (inactive) |
| CCC(C)CC(N)O (stereo not given) | 109% (inactive) |
| CN(C)CCOC(=O)C(C)(C)C | 116% (inactive) |
| CNc1ccc(Nc2ccc(S(=O)(=O)O)cc2)c2c1C(=O)c1ccccc1C2=O | 118% (inactive) |
| Cn1c2ccccc2c2ccccc21 | 104% (inactive) |
| NCCCOc1cc(Cl)ccc1NC(=O)c1cc2ccccc2cc1OCCCN | -88% (active) |

Reference: PubChem BioAssay (NCI)
